# TGFb SMAD3 inh – qHTS for Inhibitors of TGF-b; Potency, µM (highest dose often 46.1 µM), for inactives: at the top dose activity, negative = inhibition, most hits filed as inhibitors; actives 1.2% (n = 410,000); HepG2 CAGA-GFP TGF-b/SMAD3 reporter, GFP fluorescence, 18 h; TGF-beta stimulated, 500 pg/mL final; note: potency is the fitted concentration of half-maximal effect; % is set by controls: 0 for no effect and ±100 for the full control effect; nearly all actives have a fitted effect of over 65% in size
#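 Inhibition of TGF-beta-driven CAGA-GFP reporter expression in HEPG2 cells is measured by cellular GFP fluorescence after 18 h stimulation with 500 pg/mL recombinant TGF-beta in 1% FBS medium at 37 degrees C.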
# DT40 TDP1 CPT – qHTS for Inhibitors of human tyrosyl-DNA phosphodiesterase 1 (TDP1): qHTS in cells in presence of CPT; chicken DT40 Tdp1-/-;hTDP1 cells + 20 nM CPT, ATP luminescence, 48 h; Potency, µM (highest dose often 46.2 µM), for inactives: at the top dose activity change, negative = growth inhibition, usual class: inhibitors; actives 12% (n = 420,000); note: potency is the fitted concentration of half-maximal effect; % is set by controls: 0 for no effect and ±100 for the full control effect; nearly all actives have a fitted effect of over 55% in size
#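 Chicken DT40 Tdp1-/- cells complemented with human TDP1, 400 cells/well, exposed to compounds plus 20 nM camptothecin for at least 48 h at 37 C; viability read as ATP content by CellTiter-Glo luminescence.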
# S-ASM inh – Inhibitors of Secretory Acid Sphingomyelinase (S-ASM): qHTS. Sphingomyelin phosphodiesterase (Homo sapiens), P17405. placental ASM, HMU-PC fluorogenic substrate, 60 min. Potency, µM (titrated, usually from 57.5 µM), for the others: at the top dose activity change, negative = inhibition, usual class: inhibitors. actives 0.006% (n = 340,000); note: potency is the fitted concentration of half-maximal effect
# Target sequence (P17405 47-631 limits assumed): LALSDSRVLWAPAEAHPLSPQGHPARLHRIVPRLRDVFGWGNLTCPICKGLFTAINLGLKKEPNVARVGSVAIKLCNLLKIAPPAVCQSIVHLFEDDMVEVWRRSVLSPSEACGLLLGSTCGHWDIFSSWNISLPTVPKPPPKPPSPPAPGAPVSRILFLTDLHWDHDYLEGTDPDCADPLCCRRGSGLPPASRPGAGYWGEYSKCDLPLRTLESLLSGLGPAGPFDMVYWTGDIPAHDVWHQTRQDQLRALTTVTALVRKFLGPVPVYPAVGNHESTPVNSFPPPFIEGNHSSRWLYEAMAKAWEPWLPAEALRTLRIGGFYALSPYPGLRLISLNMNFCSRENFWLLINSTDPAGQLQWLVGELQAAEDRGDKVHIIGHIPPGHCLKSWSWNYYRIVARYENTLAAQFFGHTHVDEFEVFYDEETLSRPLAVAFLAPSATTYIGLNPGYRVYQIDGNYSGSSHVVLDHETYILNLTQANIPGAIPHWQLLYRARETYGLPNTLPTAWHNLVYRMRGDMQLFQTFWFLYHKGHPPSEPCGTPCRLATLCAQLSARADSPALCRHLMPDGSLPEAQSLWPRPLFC
#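 Human placenta-derived ASM enzyme was preincubated with compound for 10 minutes at room temperature, then given fluorogenic substrate HMU-PC0 (9 uM final) for 60 minutes at 37 °C; a pH 10 stop preceded fluorescence reading at Ex 386/Em 447 nm.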
# HepG2 viability – qHTS for Inhibitors of TGF-b: Cytotox Counterscreen | HepG2 CAGA-GFP viability, ATP luminescence, 18 h | Potency, µM (highest dose often 46.1 µM), inactives show at the top dose activity change, negative = cytotoxicity, most hits filed as cytotoxic | actives 0.76% (n = 410,000) | AID 588856, 2011; note: potency is the fitted concentration of half-maximal effect
#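 CellTiter-Glo luminescence gave cytotoxicity after 18 hours at 37 degrees C. The cells were HepG2 CAGA-GFP in 1% FBS DMEM, stimulated with 500 pg/mL TGF-beta after compound addition. %Activity was normalised to no-cell wells (complete cell-killing) and DMSO (no toxicity), and curves were fitted and classified.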
# TDP1 cell noCPT – qHTS for Inhibitors of human tyrosyl-DNA phosphodiesterase 1 (TDP1): qHTS in cells in absence of CPT | DT40 Tdp1-/- hTDP1 cells, no CPT, ATP luminescence, 48 h | Potency, µM (highest dose often 46.2 µM), without a hit: at the top dose activity change, negative = growth inhibition, most hits filed as inhibitors | actives 15% (n = 420,000); note: potency is the fitted concentration of half-maximal effect; % is set by controls: 0 for no effect and ±100 for the full control effect; nearly all actives have a fitted effect of over 55% in size
#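 Readout: luminescence from CellTiter-Glo after 30 min in the dark at RT. Cells: DT40 Tdp1-/- with stable hTDP1, 400/well. Exposure: compounds alone, ≥48 hr, 37 °C.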
# IL-1B inflam inh – qHTS for Inhibitors of Inflammasome Signaling: IL-1-beta AlphaLISA Primary Screen; THP-1 LPS/ATP IL-1B secretion, AlphaLISA, 16 h; stronger effect = lower value; activity change, % at 57.5 µM; actives 4.7% (n = 360,000); AID 743279, 2014; in the data active = activity change below about -50%; inconclusive = mostly about -30% to -49%; note: % is set by controls: 0 for no effect and ±100 for the full control effect
#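 THP-1 cells pretreated 1 hr with compounds (up to 57.5 uM final), then stimulated with LPS (250 ng/mL final) plus ATP (1.25 mM final); secreted IL-1B measured by AlphaLISA after 16 hr, decreased signal indicating inhibition.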
# Active calls of the source: *; ? = inconclusive; . = no result shown; ! = a repeat was not active; [ ] = remark or other dose. This is a sample that favours compounds with a hit; in the whole collection about 19% have one here. Unless noted, calls come from the whole dose curve; as a rule, active = well fitted curve in the direction sought with a large enough effect; inconclusive = small, poorly fitted or top-dose-only effect, or another doubt; inactive = no such curve, though single readings can be large; an effect the other way counts as inactive or inconclusive.
SMILES,TGFb SMAD3 inh,DT40 TDP1 CPT,S-ASM inh,HepG2 viability,TDP1 cell noCPT,IL-1B inflam inh
CCN(c1ccccc1)c1cc(C)nc2ncnn12,-2%,3%,-1%,-2%,2%,21
Cc1c(/C=C/C(=O)c2ccc(C(C)C)cc2)cnn1C,3%,?,7%,-21%,?,-73*
COc1ccc(N2CC3=C(C2=O)C(c2ccc(O)c(OC)c2)NC(=O)N3C)cc1 (stereo unspecified),0%,.,.,-7%,.,.
CCn1c(SCC(=O)Nc2nc(-c3ccc(C)cc3)cs2)nnc1-c1ccccc1O,?,?,?,4%,?,-51*
COc1ccc(N(CC(=O)NCc2ccc3c(c2)OCO3)C(=O)CCC(=O)Nc2ccccn2)cc1,1%,0%,6%,-17%,2%,4
COC(=O)c1sccc1NC(=O)c1c(Cl)cnn1C,25%,-17%,0%,4%,5%,-10
O=C(Nc1cccnc1)c1cnn2c(C(F)F)cc(C3CC3)nc12,-5%,15µM*,0%,-29%,5.2µM*,-16
COc1ccc(S(=O)(=O)Nc2ccccc2OC)cc1NC(=O)CC1CC2CCC1C2 (stereo unspecified),-16%,?,-4%,-5%,16µM*,2
COc1ncc(C2=CC(=O)CC(C)(C)C2)cn1,-5%,-7%,8%,-4%,4%,-13
Cc1ccc(NC(=O)CN(C)C(=O)COc2cccc3ccc(C)nc23)cc1,1%,-7%,1%,-12%,-18%,25
CN1CCN(c2nc(-c3ccccc3)ncc2S(C)(=O)=O)CC1,10%,-6%,1%,-1%,-6%,-8
CCCCCc1cc(=O)oc2c(C(CCN3CCCCC3)c3ccc(OC)cc3)c(OC)cc(OC)c12 (stereo unspecified),?,?,-8%,11µM*!,16µM*,?
Cc1ccccc1CN1C(=O)c2ccccc2C1c1nnnn1C(C)C (stereo unspecified),.,-22%,.,.,?,-4
CCOC(=O)N1CCN(CC(c2ccccc2)c2ccccc2)CC1,-1%,-14%,-1%,-2%,-4%,0
CSc1cccc(NC(=O)C2CCN(S(=O)(=O)c3ccc4[nH]c(=O)ccc4c3)CC2)c1,7%,-16%,.,2%,-9%,.
COC(=O)c1cccc2c1-c1ccccc1/C2=N/O,2%,16µM*,-14%,-36%,13µM*,-22
Cc1ccc(CN2CCSc3ccc(C(=O)NCC(C)c4ccccc4)cc32)cc1 (stereo unspecified),0%,?,.,-6%,23µM*,.
CS(=O)(=O)c1ccc2nc(NC(=O)Nc3ccc(Cl)c(Cl)c3)sc2c1,-8%,?,6%,-5%,9.2µM*,0
CCCCNC(=O)C1(C)CCN1Cc1cccc2c(OC)cc(C(=O)OCC)cc12 (stereo unspecified),?,?,.,-55%,13µM*,?
CSC(=S)N/N=C(\C)c1ccc(Br)cc1,-10%,?,-11%,-19%,2.9µM*,50
COC(=O)[C@@]12C[C@@H](CC(=O)N3CCOCC3)C(=O)N(Cc3ccccc3)C1=CCC(C)(C)C2,.,-7%,.,.,?,23
Cn1c(/C=N/NC(=O)c2ccccc2)nc2ccccc21,-19%,?,-1%,-5%,26µM*,57
CCOC(=O)/C(=C\c1cn(C)c2ccccc12)[N+](=O)[O-],-31%,?,-3%,-19%,?,-85*
O=C(NC1CCN(C(=O)N2c3ccccc3Sc3ccccc32)CC1)c1ccco1,-23%,?,-5%,-3%,21µM*,-8
Cc1ccc(CN(Cc2cc3cc4c(cc3[nH]c2=O)OCCO4)Cc2nnnn2Cc2ccco2)cc1,-16%,?,31%,-31%,?,?
SMILES,TGFb SMAD3 inh,DT40 TDP1 CPT,S-ASM inh,HepG2 viability,TDP1 cell noCPT,IL-1B inflam inh
COC(=O)N/N=C(\C)c1ccc(Br)cc1,4%,13%,0%,0%,4%,-16
CCc1ccc(NC(=O)C(=O)NCC(c2cccnc2)N2CCOCC2)cc1 (stereo unspecified),-6%,?,.,-6%,?,.
COc1cc(C(C)=O)ccc1OCC(=O)Nc1ccccc1N1CCCCC1,-28%,9.2µM*,-5%,-16%,8.2µM*,?
CCOc1ccccc1NC(=O)n1ncc2cc(Cl)ccc21,2%,-14%,.,0%,?,.
COc1ccc(C(=O)NCC(=O)N2CCN(c3ccc(Cl)cc3)CC2)cc1,-3%,-15%,-4%,0%,?,10
COCCCNC(=O)c1sc2nc(C)c(C(=O)Nc3ccc(Cl)cc3)c(-c3ccc(Br)cc3)c2c1N,-22%,?,.,-23%,-23%,.
O=c1oc2ccccc2c(N2CCN(c3ccc(F)cc3)CC2)c1CN1CCCC1,?,?,.,-18%,16µM*,.
CC(C)NC(=O)c1cc(-c2ccc3c(c2)OCO3)on1,7%,13%,3%,-2%,-23%,-2
CCOC(=O)c1ccc(NS(=O)(=O)c2cc3c(cc2C)n(C)c(=O)c(=O)n3C)cc1,-1%,?,.,-22%,?,.
O=S(=O)(NCC(c1ccc2c(c1)OCO2)N1CCOCC1)c1ccc(Br)cc1 (stereo unspecified),3%,16µM*,-4%,-1%,21µM*,-17
O=C(NCc1ccccc1)C(c1ccc(C(F)(F)F)cc1)n1c(=O)c(-c2ccco2)nc2ccccc21 (stereo unspecified),.,?,.,.,21µM*,0
O=C(Cn1nc(C(=O)O)c2ccccc2c1=O)Nc1nc(-c2ccccc2)cs1,0%,-5%,-1%,-26%,-10%,-18
CCCSc1ccc([C@@H]2[C@@H]3C(=O)N(CC)C(=O)[C@@H]3[C@]3(C(=O)OC)CCCCN23)cc1,?,18µM*,-9%,-15%,21µM*,14
Cc1cc(NC(=O)CSc2n[nH]c(-c3ccc(Cl)cc3Cl)n2)no1,-4%,-11%,0%,-62%,?,6
Cc1c(C(=O)OC2CCCC2)[nH]c2c1C(=O)CC(c1ccc(Cl)cc1)C2 (stereo unspecified),5%,-5%,.,-7%,-23%,.
CCCCN(Cc1ccccc1)S(=O)(=O)c1cc(Br)cc2c1N(C(=O)C1CC1)CC2,-1%,9.2µM*,.,-9%,9.2µM*,.
